Screening data as filed in PubChem.
Only some compounds are listed: those with a hit (about 1.6% of all), similar ones and a draw of the others.
Rce1 inh: inhibitors of yeast Ras-converting enzyme | 290,000 compounds, 0.27% hits | calls only | yeast membranes, quenched prenylated peptide cleavage fluorescence | Q03530;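 active means fall in fluorescence gain of 50% or more versus controls, with final raw signal at or below 3038400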
GC-B act: GC-B (human) receptor activation | P20594 | HEK293-GC-B cells, CNP EC30, cGMP TR-FRET; 0% at EC30 CNP, 100% saturating CNP | activation, % at 10 µM | 370,000 compounds, 0.11% hits | AID 1920062;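 active means activation at 10 µM reaching about 35% in either raw or pattern-adjusted values, limit read from the data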
Efflux pump inh: inhibitors of Candida antifungal efflux pumps expressed in yeast. S. cerevisiae Candida pump triplex, Nile Red efflux. AID 485275. 330,000 compounds, 0.44% hits. inhibition, % at 10 µM;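 active means plate passing quality check with inhibition over a set limit, or well fluorescence over plate mean plus 4 SD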;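 further: Nile Red retained in pooled yeast measured as flow cytometry median fluorescence; higher means more Nile Red kept so more efflux inhibition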
NSD2 inh: blocks human histone methyltransferase NSD2; O96028; NSD2 peptide methylation, AlphaScreen, 120 min; inhibition, % at 12.5 µM; 310,000 compounds, 0.54% hits; AID 743445; in the data active means inhibition above about 50%
V-ATPase pH: yeast V-ATPase proton transport regulation by pHLuorin; S. cerevisiae, pHLuorin cytosolic pH fluorescence; response, % at 10 µM; 350,000 compounds, 0.37% hits; AID 504577; in the data active means response mostly above about 7.3%, no sharp cut-off; inactive means mostly below about 5.4%; further: actives read high
NPR1 activator: GC-A (human) enzyme activation; P16066; activation, % at 10 µM; HEK293 GC-A cells, cGMP TR-FRET, EC30 ANP; 0% at EC30 ANP, 100% saturating ANP; 370,000 compounds, 0.14% hits; AID 1671463; in the data active means activation above about 40%
Target sequence (P16066 whole entry, looked up): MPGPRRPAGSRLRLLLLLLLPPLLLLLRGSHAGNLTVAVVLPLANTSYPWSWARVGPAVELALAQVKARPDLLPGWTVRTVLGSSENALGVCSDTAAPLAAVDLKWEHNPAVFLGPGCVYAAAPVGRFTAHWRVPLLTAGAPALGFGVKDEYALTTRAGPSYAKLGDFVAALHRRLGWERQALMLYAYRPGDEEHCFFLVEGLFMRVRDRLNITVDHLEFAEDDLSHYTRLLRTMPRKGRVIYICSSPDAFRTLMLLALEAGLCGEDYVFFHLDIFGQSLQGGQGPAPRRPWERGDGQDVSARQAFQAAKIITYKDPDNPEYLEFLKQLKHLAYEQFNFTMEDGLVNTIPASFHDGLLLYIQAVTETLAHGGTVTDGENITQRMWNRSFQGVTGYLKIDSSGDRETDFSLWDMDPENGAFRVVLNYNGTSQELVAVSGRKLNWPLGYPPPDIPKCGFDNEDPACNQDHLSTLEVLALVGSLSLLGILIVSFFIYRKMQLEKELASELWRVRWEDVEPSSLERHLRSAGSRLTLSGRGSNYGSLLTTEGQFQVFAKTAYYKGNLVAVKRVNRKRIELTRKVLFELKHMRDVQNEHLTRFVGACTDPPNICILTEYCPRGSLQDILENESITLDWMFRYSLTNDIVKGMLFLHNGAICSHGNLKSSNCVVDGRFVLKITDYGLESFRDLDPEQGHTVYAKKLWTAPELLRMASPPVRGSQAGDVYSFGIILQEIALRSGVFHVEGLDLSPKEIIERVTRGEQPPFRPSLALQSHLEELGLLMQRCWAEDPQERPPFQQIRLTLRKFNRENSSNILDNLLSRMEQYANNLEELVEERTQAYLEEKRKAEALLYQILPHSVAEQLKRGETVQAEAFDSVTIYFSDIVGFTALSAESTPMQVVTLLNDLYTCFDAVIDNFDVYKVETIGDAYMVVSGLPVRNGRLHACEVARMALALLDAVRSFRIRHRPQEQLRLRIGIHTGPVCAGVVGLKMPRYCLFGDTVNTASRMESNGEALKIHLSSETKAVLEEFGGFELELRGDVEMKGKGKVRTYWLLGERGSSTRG
Cmpd fluor yeast: counter-screen for efflux pump inhibitors: compound fluorescence; shares compounds with Efflux pump inh; S. cerevisiae AD/pABC3, flow cytometry; fluorescence ratio to DMSO, % at 10 µM; 1,700 compounds, 4% hits; AID 588517;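 active means fluorescence ratio to DMSO above its plate's cutoff, the plate mean ratio plus 5 SD, cut at about 210% in these data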;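 further: unstained yeast with no Nile Red so the signal is compound autofluorescence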
CaMdr1 efflux inh: inhibitors of Candida albicans Mdr1 efflux pump. 1,700 compounds, 1% hits. inhibition, % at 10 µM. AID 588518. shares compounds with Efflux pump inh. S. cerevisiae AD/CaMDR1, Nile Red efflux, flow cytometry; in the data active means inhibition above about 26%;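 further: higher means more Nile Red retained so more efflux inhibition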
Cdr2 pump inh: inhibitors of Candida albicans Cdr2 efflux pump. AID 588520. S. cerevisiae AD/CaCDR2, Nile Red retention, flow cytometry. Nile Red retention ratio vs DMSO, % at 10 µM. shares compounds with Efflux pump inh. 1,700 compounds, 4% hits; in the data active means Nile Red retention ratio vs DMSO above about 190%;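 further: higher ratio means more blocking of Cdr2 efflux of the dye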
Cdr1 pump inh: inhibitors of Candida albicans Cdr1 efflux pump; shares compounds with Efflux pump inh; S. cerevisiae AD/CaCDR1, Nile Red efflux, flow cytometry; inhibition, % at 10 µM; 1,700 compounds, 1% hits;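 active means inhibition above the screen-wide mean plus twice its standard deviation, cut at about 32% in these data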
Numbers stand for hits; . = inactive; / = no result given; + = active, no number.

SMILES | Rce1 inh | GC-B act | Efflux pump inh | NSD2 inh | V-ATPase pH | NPR1 activator | Cmpd fluor yeast | CaMdr1 efflux inh | Cdr2 pump inh | Cdr1 pump inh
N#CCCn1cc(/C=N/O)c(-c2ccc(Cl)cc2)n1 | . | . | 6.7 | . | . | . | . | . | . | .
O=C1NN(c2ccccc2)C(=O)/C1=C/c1ccc(-c2ccc(Cl)c(C(=O)O)c2)o1 | . | . | / | . | . | . | / | / | / | /
O=C(CSc1cccc[n+]1[O-])Nc1ccccc1Oc1ccccc1 | . | . | 1.0 | . | . | . | . | . | . | .
COc1ccc(/C=C2\CC3(OC(=O)c4ccc(F)cc4)CCCN2C3)cc1 (stereo not given) | / | . | / | / | / | . | / | / | / | /
CC(C)C(O)(C#CCN1CCCCC1)C(C)C | . | . | 13.8 | . | . | . | . | . | . | .
Nc1nnc(SCC(=O)NNC(=O)c2ccc(Cl)cc2)s1 | / | . | 93 | . | . | . | . | . | . | .
COc1ccc(OC)c(NC(=O)CSc2nc3n[nH]c(C)c3c(=N)n2-c2cccc(Cl)c2C)c1 | . | . | . | . | . | . | / | / | / | /
O=C(Nc1ccc(Nc2ccccc2)cc1)c1ccc(Cl)cc1 | / | . | . | . | . | . | / | / | / | /
O=C(CSc1ncnc2sc3c(c12)CCCC3)Nc1ccc(Oc2ccccc2)cc1 | / | . | / | . | / | . | / | / | / | /
Cc1cc(C)cc(C(=O)OCCN(C)C2CN(Cc3cn(Cc4ccc([N+](=O)[O-])cc4)nn3)S(=O)(=O)C2)c1 (stereo not given) | / | . | / | / | / | . | / | / | / | /
COc1ccccc1-c1nc(C(N)=O)c2[nH]c(=O)n(-c3cccc(C)c3)c2n1 | . | . | 0.4 | . | . | . | . | . | . | .
COc1ccccc1NC(=O)/C(=C\c1cccnc1)NC(=O)c1ccccc1 | / | . | . | . | . | . | / | / | / | /
CCCSc1nc(C)c(-c2csc(C(C#N)=C3CCCC3)n2)cc1C#N | . | . | 0.9 | . | / | . | . | . | . | .
COc1ccc2c(/C=C/c3cc[n+](C)cc3)c[nH]c2c1 | . | . | 9.1 | . | . | . | + | . | 256 | .
COc1ccc(C2c3ccc4ccccc4c3Oc3ncn(CCN4CCOCC4)c(=N)c32)cc1 (stereo not given) | . | . | 1.0 | . | . | . | . | . | . | .
CC1CCN(C(=O)c2ccc(S(=O)(=O)Cc3ccccc3F)c([N+](=O)[O-])c2)CC1 | . | . | 5.8 | . | . | . | . | . | . | .
N#C/C(=C\c1ccco1)C(=O)Nc1cccc2ncccc12 | . | . | . | . | . | . | . | . | . | .
O=C(O)c1ccc(-n2cccc2/C=C2/NC(=O)N(c3cccc(Cl)c3)C2=O)cc1 | / | . | / | / | . | . | / | / | / | /
Cc1c(OC(C)C(=O)NCc2ccccn2)ccc2c3c(c(=O)oc12)CCCC3 (stereo not given) | . | . | 1.8 | . | . | . | . | . | . | .
Cc1ccc2c(c1)CC1(CN2C)C(=O)OC2(CCCCC2)OC1=O | . | . | . | . | . | . | / | / | / | /
C[C@@H]1ON(C)[C@H]2C[C@H]3c4[nH]c5c(-c6ccccc6F)cccc5c4CCN3C[C@@H]12 | / | . | / | / | / | . | / | / | / | /
CCCCc1nnc2c(N(C)S(=O)(=O)c3ccc(C)cc3)nc3ccccc3n12 | . | . | 0.8 | . | . | . | . | . | . | .
CCOC(=O)[C@@]12CCC3=C1N(CCC3)C(=O)[C@H](CC(=O)N1CCSCC1)C2 | / | . | / | / | / | . | / | / | / | /
CC(C)Cn1nc(C(=O)Nc2nnc(C3CC3)s2)c2ccccc2c1=O | / | . | 0.9 | . | . | . | . | . | . | .
O=C1N=c2ccccc2=C1c1sc(NS(=O)(=O)Cc2ccccc2)nc1O | . | . | 0.7 | . | . | . | . | . | . | .
SMILES | Rce1 inh | GC-B act | Efflux pump inh | NSD2 inh | V-ATPase pH | NPR1 activator | Cmpd fluor yeast | CaMdr1 efflux inh | Cdr2 pump inh | Cdr1 pump inh
CN(Cc1ccccc1)S(=O)(=O)c1cccc(C(=O)OCc2cccc([N+](=O)[O-])c2)c1 | / | . | / | . | / | . | / | / | / | /
Cc1nc2ccc(C(=O)N3CCN(C(=O)C(Cl)Cl)CC3)cc2n1C1CCCC1 | / | . | / | . | / | . | / | / | / | /
Cc1ccccc1C(=O)N(C)[C@H]1C[C@H]2c3[nH]c4c(-c5ccc6c(c5)OCO6)cccc4c3CCN2C[C@H]1[C@H](C)O | / | . | / | / | / | . | / | / | / | /
COc1ccc(OC)c(Nc2nc3nonc3nc2N2CCCCC2)c1 | . | . | 6.7 | . | . | . | . | . | . | .
COc1ccc(NC(=O)/C(C#N)=C/c2ccc(OCc3ccccc3F)cc2)cc1 | . | . | 6.5 | . | . | . | . | . | . | .
COc1ccccc1C(=O)N1CCCC(c2nc(-c3cccs3)no2)C1 (stereo not given) | / | . | / | . | / | . | / | / | / | /
Cc1ccc(CN(Cc2cccnc2)C(=O)CN2C(=O)COc3ccccc32)o1 | . | . | 5.9 | . | . | . | . | . | . | .
COc1cc(C(=O)NC(=S)Nc2ccc3c(c2)C(=O)N(C)C3=O)cc(OC)c1OC | . | . | 12 | . | . | . | . | . | . | .
COC(=O)c1cc(-c2ccc3c(c2)OCO3)nc2ccccc12 | . | . | . | . | . | . | / | / | / | /
Cc1ccc(C(=O)OCC(=O)NCc2cccs2)cc1C | . | . | . | . | . | . | / | / | / | /
O=C(c1cccs1)N1CC[C@H]2[C@H](CCCN2Cc2cc(F)cc(F)c2)C1 | / | . | / | / | / | . | / | / | / | /
Cc1cc(C)c(OCC(=O)Nc2ccccc2N2CCOCC2)c(C)c1 | . | . | 10.6 | . | / | . | . | . | . | .
Cc1[nH]c2ccccc2c1C(=O)CSc1ncn[nH]1 | . | . | . | . | . | . | / | / | / | /
Cc1ccc([C@@H]2[C@@H]3C(=O)N(C)C(=O)[C@@H]3[C@@H]3C(=O)Nc4ccccc4C(=O)N23)cc1 | . | . | 0.6 | / | . | . | . | . | . | .
C[C@H]1[C@@H](OC(=O)NCCc2ccccc2)CC[C@@]23CCCN2C(=O)CCC[C@@H]13 | / | . | / | / | / | . | / | / | / | /
CCCCn1c(N)c(N(CC(C)C)C(=O)CN2C(=O)NC3(CC(C)CC(C)(C)C3)C2=O)c(=O)[nH]c1=O (stereo not given) | . | . | 0.9 | . | . | . | . | . | . | .
CC(C)C[C@H](NC(=O)c1nc[nH]c1C(=O)N1CCN(c2ccccc2)CC1)C(=O)OCc1ccccc1 | . | . | . | / | . | . | / | / | / | /
Cc1c(/C=N/NC(=O)c2cc(Br)ccc2O)c(=O)n(C)c(=O)n1C | . | . | 0.5 | . | . | . | . | . | . | .
